{
  "source": "PubChem BioAssay AID2315",
  "about": "(National Center for Advancing Translational Sciences (NCATS), 2010)",
  "note": "Where “and” joins values, the source holds several entries; their conditions need not be identical. Equal entries are not always repeated. Among all 290,000 compounds or so, about 27,000 (9.3%) were called active. Rule as the data show it: active = inhibition mostly above about 28% (no sharp cut-off); inactive = mostly below about 43%. The sample as a whole holds a higher share of actives than the screen did.",
  "data": [
    {"experiment": "A qHTS for Small Molecule Inhibitors of Shiga Toxin; also: 0% is about no effect", "settings": "Vero cells, Shiga toxin protein synthesis inhibition reporter; at 38.7 µM, hits give high values", "values": [
      {"molecule": "CC(=O)Oc1ccccc1C(=O)Nc1ncc([N+](=O)[O-])s1", "inhibition": "77.1% (active)"},
      {"molecule": "COc1cccc(OC)c1C(=O)N1CCN(Cc2cccnc2)CC1", "inhibition": "11.9% (inactive)"},
      {"molecule": "Cc1cccc(N(Cc2ccccc2)C(=O)c2ccccc2F)c1", "inhibition": "41.2% (inactive)"},
      {"molecule": "CCN1C(=NCc2ccc(OC)cc2)N[C@@H](CCc2ccccc2)[C@H](C(=O)NCc2ccc(OC)cc2)[C@H]1C", "inhibition": "2.67% (inactive) and -2.62% (inactive)"},
      {"molecule": "Cc1ccc(-c2noc(CNC(=O)c3ccoc3C)n2)cc1", "inhibition": "-9.24% (inactive)"},
      {"molecule": "CCC(=O)Nc1ccc(C(=O)Nc2cccc(OC)c2)cc1", "inhibition": "108% (active)"},
      {"molecule": "COc1cccc(C(=O)c2sc3nc(-c4ccccc4)cc(C(F)(F)F)c3c2N)c1", "inhibition": "-1.9% (inactive)"},
      {"molecule": "COC(=O)c1cnc(Nc2cc(C)ccc2OC)c2ccccc12", "inhibition": "-8.41% (inactive)"},
      {"molecule": "COc1ccccc1C(=O)N(C1=NC(C)CS1)c1ccc(Cl)cc1", "note": "(stereo unspecified)", "inhibition": "-5.01% (inactive)"},
      {"molecule": "C/C(=N\\NC(=O)c1cccnc1)c1ccc(-c2ccccc2)cc1", "inhibition": "20.1% (inactive)"},
      {"molecule": "O=C(c1ccc(Cl)c(Cl)c1)N1CCCC1", "inhibition": "-12.2% (inactive)"},
      {"molecule": "O=C(NCc1ccco1)C(=O)c1cn(CC(=O)N2CCCCCC2)c2ccccc12", "inhibition": "27.2% (inactive)"},
      {"molecule": "COc1cccc(C(=O)Nc2cc3c(cc2Br)OCCCO3)c1", "inhibition": "95.9% (active)"},
      {"molecule": "C/C(=N\\Nc1ncc(Cl)cc1Cl)c1cccs1", "inhibition": "101% (active)"},
      {"molecule": "Cc1ccccc1NC(=O)NCC1CCN(Cc2cccc(Cl)c2)CC1", "inhibition": "-1.26% (inactive)"},
      {"molecule": "Cn1c(=O)c2c(nc(Br)n2CCSc2nc3ccccc3o2)n(C)c1=O", "inhibition": "-12.2% (inactive)"},
      {"molecule": "O=C(NC1CC1)C(Cc1ccccc1)NS(=O)(=O)c1ccccc1F", "note": "(stereo unspecified)", "inhibition": "-4.61% (inactive)"},
      {"molecule": "CCOc1ccc(-n2c(SCC(=O)Nc3ccc(OC)cc3)nc3sc4c(c3c2=O)CCN(C)C4)cc1", "inhibition": "4.16% (inactive)"},
      {"molecule": "N/C(=N\\OC(=O)CCc1ccccc1)c1ccc(Cl)cc1", "inhibition": "61% (active)"},
      {"molecule": "O=C(NC1CCCC1)C(c1ccc(Cl)cc1)N(C(=O)c1csnn1)C1CC1", "note": "(stereo unspecified)", "inhibition": "2.36% (inactive)"},
      {"molecule": "C=CCOc1ccccc1NC(=O)CN1C(=O)CNC1=O", "inhibition": "-4.23% (inactive)"},
      {"molecule": "CCN(CC(=O)NCc1cccs1)C(=O)c1cccc(S(=O)(=O)Nc2ccccc2OC)c1", "inhibition": "25.8% (inactive)"},
      {"molecule": "COc1cc(Cl)ccc1OCc1cc(C(=O)N2CC[C@@H]3CCCC[C@H]3C2)no1", "inhibition": "120% (active)"},
      {"molecule": "Cc1cc(NC(=O)CSc2nnnn2-c2ccc(F)cc2)no1", "inhibition": "24.2% (inactive)"},
      {"molecule": "N#Cc1c(-c2ccccc2)c(-c2ccccc2)n[nH]c1=O", "inhibition": "-6.49% (inactive)"},
      {"molecule": "CN(Cc1cccnc1)C(=O)c1cc(COc2ccc3ncccc3c2)on1", "inhibition": "21.5% (inactive)"},
      {"molecule": "O=C(N/N=C/c1ccccn1)c1ccc(S(=O)(=O)N2CCCCCC2)cc1", "inhibition": "184% (active)"},
      {"molecule": "Cc1ccc(NC(=O)COC(=O)C2C3CC4OC(=O)C2C4C3)cc1Cl", "note": "(stereo unspecified)", "inhibition": "17.4% (inactive)"},
      {"molecule": "Cn1c2ccc(F)cc2c2nnc(NN)nc21", "inhibition": "-15% (inactive)"},
      {"molecule": "CC(=O)Nc1ccc(NC(=O)[C@@H](NC(=O)c2cccc(C)c2)C(C)C)cc1", "inhibition": "-2.98% (inactive)"},
      {"molecule": "Cc1cc(-c2ccc(C)c(S(=O)(=O)Nc3ccc(S(N)(=O)=O)cc3)c2)on1", "inhibition": "29.3% (inactive)"},
      {"molecule": "CC(C)NS(=O)(=O)c1ccc(OCC(=O)NC2CCCCCC2)cc1", "inhibition": "-16.9% (inactive)"},
      {"molecule": "O=C(Cc1ccc(Cl)cc1)NCc1nc(-c2ccccc2)no1", "inhibition": "-5.48% (inactive)"},
      {"molecule": "COc1ccc(C(=O)NNC(=O)c2cnccn2)cc1[N+](=O)[O-]", "inhibition": "-6.53% (inactive)"},
      {"molecule": "O=C(CSc1nc2ccccc2c(=O)[nH]1)Nc1nc(-c2ccc(Br)cc2)cs1", "inhibition": "-26.5% (inactive)"},
      {"molecule": "COc1ccccc1CNS(=O)(=O)c1c(C)[nH]c(C)c1C(=O)N1CCCCC1", "inhibition": "2.2% (inactive)"},
      {"molecule": "O=C(CC1C(=O)NCCN1C(=O)c1ccc([N+](=O)[O-])cc1)Nc1cccc(Cl)c1", "note": "(stereo unspecified)", "inhibition": "-30.7% (inactive)"},
      {"molecule": "Cc1cccc(NC(=O)c2ccc3nsnc3c2)c1C", "inhibition": "80% (active)"},
      {"molecule": "CCn1c2ccccc2c2cc(NC(=O)COC(=O)c3ccccc3Br)ccc21", "inhibition": "-4.15% (inactive)"},
      {"molecule": "O=C(O)C1CCCCC1C(=O)N1CCN(S(=O)(=O)c2ccc(F)cc2)CC1", "note": "(stereo unspecified)", "inhibition": "-21.1% (inactive)"},
      {"molecule": "O=C(c1cc(COc2c(F)cccc2F)on1)N1CCSCC1", "inhibition": "100% (active)"},
      {"molecule": "O=C(OCCN1C(=O)c2ccccc2C1=O)Oc1ccccc1", "inhibition": "-2.38% (inactive)"},
      {"molecule": "Cc1cc2c(cc1C)NC(c1ccccn1)C1=C(CC(C)(C)CC1=O)N2", "note": "(stereo unspecified)", "inhibition": "51.7% (active)"},
      {"molecule": "CCc1ccc(-c2nc(SCC(=O)NC3CCCC3)n[nH]2)cc1", "inhibition": "22.7% (active)"},
      {"molecule": "CCOCCOC(=O)C1=C(C)NC(=O)NC1c1ccc2c(c1)OCO2", "note": "(stereo unspecified)", "inhibition": "-11.9% (inactive)"},
      {"molecule": "Cc1cc(=O)n2nc(N3CCCC(C(=O)NCc4ccc(Cl)cc4)C3)sc2n1", "note": "(stereo unspecified)", "inhibition": "-10.3% (inactive)"}
    ]}
  ]
}
